In PubChem BioAssay (NCI):
Compounds without any hit were thinned out: in the full panel of roughly 83,000, 20% have a hit.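 Single-concentration screen, 48 h exposure, 96-well plates. Endpoint: percent growth. Below 10 = active.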 Active and inactive are the calls of the source.

What was measured:
Experiment in all cases: NCI-60 one-dose screen, 48 h (100 = growth as untreated, 0 = no growth, -100 = all killed)
Conditions in all cases: 10 µM unless noted
NCI-H23 lung = system: NCI-H23 lung
NCI-H226 lung = system: NCI-H226 lung
NCI-H322M lung = system: NCI-H322M lung
HOP-62 NSCLC = system: HOP-62 NSCLC
NCI-H460 lung = system: NCI-H460 lung
HOP-92 NSCLC = system: HOP-92 NSCLC
A549/ATCC NSCLC = system: A549/ATCC NSCLC
786-0 renal = system: 786-0 renal
COLO 205 colon = system: COLO 205 colon
DU-145 prostate = system: DU-145 prostate
K-562 leukemia = system: K-562 leukemia
MALME-3M melanoma = system: MALME-3M melanoma
MDA-MB-231 breast = system: MDA-MB-231 breast
RXF 393 renal = system: RXF 393 renal
SF-268 CNS = system: SF-268 CNS
SF-295 CNS = system: SF-295 CNS
SF-539 CNS = system: SF-539 CNS
UACC-257 melanoma = system: UACC-257 melanoma
M14 melanoma = system: M14 melanoma

Measured: growth

C/C(=C\CCc1ccoc1)CC/C=C(\C)CCCN1CCOCC1
inactive: NCI-H23 lung 46.2% | NCI-H226 lung 70.6% | NCI-H322M lung 84.5% | HOP-62 NSCLC 69.1% | NCI-H460 lung 54.3% | HOP-92 NSCLC 57.4% | A549/ATCC NSCLC 63.6% | 786-0 renal 69.4% | COLO 205 colon 40.9% | DU-145 prostate 73.9% | K-562 leukemia 20.6% | MALME-3M melanoma 55.8% | MDA-MB-231 breast 43.7% | RXF 393 renal 50.1% | SF-268 CNS 72.6% | SF-295 CNS 67.8% | SF-539 CNS 78.2% | UACC-257 melanoma 53.4% | M14 melanoma 62.6%

CCOC(=O)c1sc(NC(=O)COc2cccc(/C=C3\Cc4ccc(Cl)cc4C3=O)c2)nc1C
inactive: NCI-H23 lung 93.1% | NCI-H226 lung 95.4% | NCI-H322M lung 130% | HOP-62 NSCLC 107% | NCI-H460 lung 103% | HOP-92 NSCLC 96.7% | A549/ATCC NSCLC 107% | 786-0 renal 99.5% | COLO 205 colon 116% | DU-145 prostate 117% | K-562 leukemia 89.9% | MALME-3M melanoma 138% | MDA-MB-231 breast 81.1% | RXF 393 renal 131% | SF-268 CNS 116% | SF-295 CNS 125% | SF-539 CNS 107% | UACC-257 melanoma 110% | M14 melanoma 110%

CCOc1cc(/C=C/C(=O)C(C(=O)/C=C/c2ccc(OC(=O)CNc3nnc(C)s3)c(OCC)c2)C(=O)CNc2nnc(C)s2)ccc1OC(=O)CNc1nnc(C)s1
active: NCI-H23 lung -2.16% | NCI-H226 lung -14.8% | NCI-H322M lung 6.22% | HOP-62 NSCLC 3.59% | NCI-H460 lung -46.8% | HOP-92 NSCLC -25.6% | A549/ATCC NSCLC 8.11% | 786-0 renal -73.7% | COLO 205 colon -55% | DU-145 prostate -68.7% | K-562 leukemia -41.8% | MALME-3M melanoma -20.8% | MDA-MB-231 breast -36.9% | RXF 393 renal -78.5% | SF-268 CNS -16.4% | SF-295 CNS -24.7% | SF-539 CNS -54.5% | M14 melanoma -26.3%
inactive: UACC-257 melanoma 15.3%

O=C(CSc1nnc(-c2cc(-c3ccccc3)nc3ccccc23)o1)c1ccc(Br)cc1
inactive: NCI-H23 lung 106% | NCI-H226 lung 104% | NCI-H322M lung 103% | HOP-62 NSCLC 101% | NCI-H460 lung 106% | HOP-92 NSCLC 114% | A549/ATCC NSCLC 105% | 786-0 renal 104% | COLO 205 colon 119% | DU-145 prostate 106% | K-562 leukemia 91% | MALME-3M melanoma 97.3% | MDA-MB-231 breast 95.4% | RXF 393 renal 108% | SF-268 CNS 93.8% | SF-295 CNS 107% | SF-539 CNS 99.6% | UACC-257 melanoma 111% | M14 melanoma 101%

N#Cc1c(NC(=O)c2ccco2)[n+]([O-])c2ccccc2[n+]1[O-]
inactive: NCI-H23 lung 110% | NCI-H226 lung 86.1% | NCI-H322M lung 103% | HOP-62 NSCLC 82.9% | NCI-H460 lung 107% | HOP-92 NSCLC 164% | A549/ATCC NSCLC 99.7% | 786-0 renal 99.2% | COLO 205 colon 105% | DU-145 prostate 95.5% | K-562 leukemia 84.9% | MALME-3M melanoma 112% | MDA-MB-231 breast 96.1% | RXF 393 renal 95.5% | SF-268 CNS 110% | SF-295 CNS 107% | SF-539 CNS 84.4% | UACC-257 melanoma 102% | M14 melanoma 104%

CC(=O)N1N=C(c2ccc3c(c2)OCO3)CC1c1c(C)nn(-c2ccccc2)c1N(C)Cc1ccccc1 (configuration not stated)
inactive: NCI-H23 lung 86.9% | NCI-H226 lung 76.3% | NCI-H322M lung 89.6% | HOP-62 NSCLC 77.1% | NCI-H460 lung 79.1% | HOP-92 NSCLC 46.1% | A549/ATCC NSCLC 50.6% | 786-0 renal 85.5% | COLO 205 colon 79.3% | DU-145 prostate 94.6% | K-562 leukemia 56.5% | MALME-3M melanoma 84.8% | MDA-MB-231 breast 81% | RXF 393 renal 79.2% | SF-268 CNS 74.4% | SF-295 CNS 68.9% | SF-539 CNS 94.5% | UACC-257 melanoma 56.7% | M14 melanoma 77.2%

COc1ccc2c(c1)sc1nc(-c3ccc(N(C)C)cc3)cn12
inactive: NCI-H23 lung 99.2% | NCI-H226 lung 139% | NCI-H322M lung 98.2% | HOP-62 NSCLC 105% | NCI-H460 lung 85% | HOP-92 NSCLC 34.3% | A549/ATCC NSCLC 96.6% | 786-0 renal 89.7% | COLO 205 colon 93.7% | DU-145 prostate 103% | K-562 leukemia 80% | MALME-3M melanoma 112% | MDA-MB-231 breast 122% | RXF 393 renal 114% | SF-268 CNS 93.1% | SF-295 CNS 98.7% | SF-539 CNS 99.4% | UACC-257 melanoma 95.8% | M14 melanoma 103%

CC(=O)Nc1c(Cl)cc2c(c1Cl)Cc1cc([N+](=O)[O-])ccc1-2
inactive: NCI-H23 lung 88% | NCI-H226 lung 85% | NCI-H322M lung 94.9% | HOP-62 NSCLC 69.6% | NCI-H460 lung 81.3% | HOP-92 NSCLC 53.3% | A549/ATCC NSCLC 74.5% | 786-0 renal 77.9% | COLO 205 colon 103% | DU-145 prostate 93.3% | K-562 leukemia 80.4% | MALME-3M melanoma 68.2% | MDA-MB-231 breast 97.5% | RXF 393 renal 104% | SF-268 CNS 101% | SF-295 CNS 81.8% | SF-539 CNS 89.1% | UACC-257 melanoma 77.9% | M14 melanoma 88.1%
